Test results from PubChem BioAssay AID1508600 (Functional Genomics Laboratory (NCATS/FGL), 2020).
Hit rate of the full screen: of about 53,000 sequences, about 3,700 (7%) were called active.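 Rule for the calls: active = gene knockdowns whose robust z-score for IL-1 alpha signal is at least 2 or at most -2, so actives lie on both sides; inactive = the rest.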 The sample as a whole holds a higher share of actives than the screen did.

assay: Components of the Cytosolic LPS Sensing Pathway: Gene Identification via Genome-wide siRNA Screen; conditions: RAW264.7 macrophages, IL-1a HTRF, actives lie on both sides, screened at 100 nM (by protocol), cells primed 5 h with Pam3CSK4 first;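 note: robust z of the log signal after scaling to non-targeting control siRNA wells of the plate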
How it was run: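 Using IL-1a HTRF as read-out, the screen measured release from RAW264.7 cells after 48h siRNA knockdown (100 nM), 5 h Pam3CSK4 priming and 24 h cytosolic LipidA. Values were expressed relative to negative-control wells as robust z-scores.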

z-score, inactive:
GCGUGAACGUAUUUGUUACTT against Pcdhgc3 0.203
CGAUUUCACAAAAACAUGATT against Vta1 -0.394
CCGCAUGUUUGGAAAGGAUTT against Cabp4 -0.484
GGCACUUAAGUAUUCUUCATT against Wac -0.412
GGUCCAGAGAAUGUUAUUATT against Spinkl 0.263
GGCUGAUGCAGACAGUUUCTT against Brap -0.655
GGAAGCACUUCUGCUUUCUTT against Azin2 -0.0234
GGAGAGAGAUGCCCAAAUCTT against Zfp507 -0.362
GGAACUGGAUCAAGAAUUUTT against Hhat 0.0393
GGAGAUUCAGAAUUACUGATT against Krit1 -0.818
GCGGUUCCAAGAUUGUUGUTT against Armc8 0.109
CCUAAAAGUGCCUUACUAATT against Ftdc2 0.679
GCUUCGAGAACUUUCUCCCTT against Nrtn 0.818
GGGUGCUGAACAGUCACAATT against Rab12 0.717
GCCUCGAUCUGAUCUAGAGTT against Dbx2 0.291
GGAUACCAUCCUAGGCCUGTT against Ephx3 -0.603
CGCAUGCCUGUAAAAUAAATT against 2310057M21Rik -1.37
GCAAGCCAACUGACCAUCATT against Nudt2 0.486
GGUGUACCAGCAUAGCUGUTT against Hps5 1.24
GGAAGAGAAAACAACAGUUTT against Phactr4 -1.26
GGGACCCAAGGAUAUGAAUTT against Rbsn 0.6
GGUACAGCUUAUGGAUUAATT against Pdgfra -0.193
GCACCAAUAUUAGGCUGACTT against Noct 1.73
CGAUUAUCGGCCCAGCAAATT against Bmp1 1.01
GGUCAACAAGCAUGCAUUUTT against Wars -1.65
GGUGCUAGGAAUGAACGGGTT against Ripply1 0.478
CCCGAUUAUCUAGUGAUACTT against Sbk1 0.311
GGUUUUUGAUGAUUGCUUUTT against Slc49a4 0.221
GAACUGAAGAAGCAGAUUGTT against Isg15 0.601
GCUUUUUGACUACGUAGCCTT against Hkdc1 0.0141
GGUGGAUGAAGAGUAUAAGTT against Phka2 0.338
GGAGAGCUCUAUGGAUCGATT against Fgf16 0.784
CCUUCUACCUACUUAUUGGTT against Tomm70a 0.178
GGUAAAGCCUUUCAGGAAGTT against Tmem80 -0.946
CCAUGGGCCUACCAAACAGTT against Celf2 -1.86
GUUUCCAUAUCCUUUAAGUTT against Lilr4b 1.23
GGUCAUGCAGGUUUUGAAUTT against Snd1 1.9
GCCCAAAAAUACUGGAUAUTT against Atp6ap2 -2
GGAUGUCAAGGACACAGUATT against Olfr73 -1.04
GGGAUGCGGAGGUUUAAGATT against Dhx37 0.815
GGAUAUCACCCACAAUAAATT against Vps28 -0.653
GCAACUGAAUUCCAGUUUUTT against Ugt1a2 -0.0905
GGGAGAAGAAUUUGAACAGTT against Ak1 0.557
GGAGAUCGAUGGAGACUUCTT against Sftpa1 -0.773
GGCUACCAUAGGUUUUAAUTT against Serinc4 0.946
CGUGUAAGUUUUGAUUCUATT against Calr 0.815
GGGUGUUGAAAGACUUUUATT against Tnks -0.122
GCAAAAUGGUUCCUUUGGATT against Sec24c -0.396
GGCAACAGUAUUUAUGAAUTT against Sim2 -0.45
GGCAUUAACCUGAGAUGAUTT against Sprr2i -1.42
GGAUUAUCAUGGUUUGAUCTT against Elp4 0.938
GGCUUUCACCUUAAUUGAUTT against Fntb -0.296
GGAACCUAUUGCUGUUUUATT against Map2k3 -0.756
CCCUCAUUCUCUAGCGUGATT against H2-K1 -1.07
GGUGUGUUUUCAUGUUUUUTT against Rel 0.388
GGAACUUCAUUGAACUAUGTT against Trmt2b -0.363
GCUCCUCCAGAUACAUGCUTT against Tbrg1 -0.741
GGCUCUAAGCUAAAUAAAGTT against Kbtbd4 -0.249
CCUGGUAUAUUACCGCUUCTT against P3h4 0.519
GGCAUUCAGAGCUGAUUCATT against Mia3 0.93
GGACAGGAUGAGUUUGACATT against Rhou -1.52
CCGAAAGAUCAGCACAUCCTT against Olfr24 -0.184
GGUGGACAAGCAAGUCUAGTT against Ube2o 1.97
GGAAAAACUGUGCAAAUAATT against Krt75 1.26
GGAUUCUUCAUUUCUAGUGTT against C1qtnf6 0.231
GGUGCCUCAGAGUAAAUAUTT against Cdk2ap1 -0.895
GGUUUUGUAGGAGUCUCUCTT against Vmn1r54 0.247
GCCCAUAAACUGAUGGUGGTT against Tbc1d24 -0.45
GGUUGUUCUUAACAUAACCTT against Ginm1 0.0306
GGGAAGUCCAAAUAACGGATT against Zfp184 0.136
CGGAUAACAAAAGUAGCAATT against Trp53rka 0.276
GGGUAACAACCAUGUCCGUTT against Pspn 1.26
GGUAGAGAAGAACGGUACCTT against Mb21d2 1.08
CCAAGUCCCUUUGUGGUGUTT against Twnk -0.749
GGCCGUGAUGCUAGAGAACTT against Zfp661 0.131
GGAAACGAAGAGGAAGAAUTT against Ddit3 -0.571
GCUCUCACACCCUUAUGUATT against Nptn -1.45
CCGCUACCUUAAGCACCUATT against Terf2ip 0.231
GGACUUGAUCAAUGGCUAUTT against Wscd1 -0.043
GCGAUGGUAUGUUGAAGGATT against 4930432E11Rik 0.639
GCCUUGAUAAUUUUGUAAGTT against Gimap9 0.533
GUGUAGCUCUUCACAGUUATT against Fgf2os 0.673
GGUAGACCAGCUUAAGAAGTT against Gngt1 -0.0811

z-score, active:
GCAUGUUACUAGGAUAACUTT against Mup20 2.27
GGUGCUGAGCAUGGUGUUATT against Spag4 3.17
GGUUUGAACUUCAGCAACUTT against Adam15 -2.17
GGAAGAAAAAUAUGCUUUCTT against Pls3 2.7
CCGGAAAUUUCUGAUGGAGTT against Eif4ebp1 2.19
GCUGGCUAUACUUUACAACTT against Prkg1 2.11
GGCUUGUACUACCAUGACATT against Rasgef1b -2.76
GCUGUACACAGUGAGGAAGTT against Gcat 5.42
CCCAAUUAAUGAUCACCCATT against Tlcd2 -3.04
GGGCAAAAUAUGAAAUACATT against Pate6 2.92
GCACUAGAAGUGUCUUUUCTT against Cdhr1 2.17
GGAGACAUGGCAUCCAAAUTT against Cnr1 3.14
GGUUCUGGAGCAAAUCCACTT against Styk1 2.37
GGCUGAAGCGCAAGAGGAATT against Wdr46 2.68
GGAGAGCUGGUGUUUUAGATT against Tnfrsf17 2.74
GGCUCUAACUAUUAUGUGCTT against Psmc4 -2.9
GGUUAUCAAACAGGUGUUGTT against Aldh3b1 2.22
GGGCAUCAUGAAACUAUGUTT against Kbtbd4 -2.59
GCUACACCCGCAUGACAAATT against Trit1 2.43
GGCAAGAUGCACAAGACUUTT against Cacna1s 2.6
GGAUGUUAUUCAGUUUUCATT against BC051019 2.37
GGAGAAACUGGACAACCUGTT against Eno2 4.12
GGCGGUGGAGGUGAUAUAUTT against Dennd6a -2.01
CCAGUGUAGAGCACAAAUCTT against Ahr 2.51
GGUAUGGAUCAAGGUUCUUTT against Gja6 3.21
